This note sets out measurements from PubChem BioAssay.

SMILES strings stand for the structures. The source made the active and inactive calls.

Test [1] in a line: small molecules captured by biotinylated probe aFSTL3 – biochemical, small-molecule microarray, fluorescence 635/667, stem cell growth factor project, primary screen (AID 1064).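 Also: measures binding of the biotinylated anti-FSTL3 antibody to printed compounds.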 Conditions: higher = more signal.
Test [2] is described as follows: binders from COS7 lysate, DM2A8 probe, primary screen, torsin A project, cell lysate, small-molecule microarray, fluorescence 635/667 (AID 1065). Conditions: higher = more signal, COS7 lysate expressing mutant human TOR1A.
Test [3] is described as follows: small molecules captured by biotinylated probe aFGF2 – biochemical, small-molecule microarray, fluorescence 635/667, stem cell growth factor project, primary screen (AID 1067).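 Also: measures binding of biotinylated aFGF2 protein to printed compounds on slides; z-score merges feature fluorescence and signal-to-noise across triplicate slides.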 Conditions: higher = more signal.
The nature of test [4]: small molecules captured by biotinylated probe aFGF10 – biochemical, small-molecule microarray, fluorescence 635/667, stem cell growth factor project, primary screen (AID 1071).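 Also: score merges 667 nm spot intensity and signal to noise from triplicate slides.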 Particulars: higher = more signal.
The target of test [5] is Neurogenic locus notch homolog protein 2 (Homo sapiens) (UniProt Q04721). In words: small molecules binding Notch2 protein – biochemical, small-molecule microarray, 635 nm fluorescence, stem cell growth factors, primary screen (AID 1073). Conditions: higher = more signal.
For test [6], the target named is Pro-neuregulin-1, membrane-bound isoform (Homo sapiens) (UniProt Q02297). In words: small molecules binding neuregulin-1 protein – biochemical, small-molecule microarray, fluorescence 635/667, psychiatric disease protein project, primary screen (AID 1075).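 Also: score combines 667 nm spot fluorescence with signal to noise.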 Conditions: NRG1 binding, 635 nm fluorescence, higher = more signal.
Test [7] concerns Neuregulin-1 EGF-like domain. In words: small molecules binding NRG1 EGF domain – biochemical, small-molecule microarray, 635 nm fluorescence, primary screen (AID 1081).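 Also: binding of the protein to compounds printed on small-molecule microarray slides.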 Particulars: higher = more signal.
Test [8] in a line: FRG1 expression reporter modulators in myotubes – cell-based, C2C12 myotubes, firefly/Renilla luciferase, luminescence, FRG1 inhibition for FSHD, primary screen (AID 1084). Particulars: FRG1 promoter luciferase, higher = more signal, called active from +8 up or from −8 down.
Test [9] can be described thus: small molecules captured by biotinylated probe aFST – biochemical, small-molecule microarray, fluorescence 635/667, stem cell growth factor project, primary screen (AID 1086).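 Also: score merges 667 nm fluorescence with signal-to-noise of each printed compound spot.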 Particulars: higher = more signal.
The nature of test [10]: binders of probe aHhip on microarray, primary screen, stem cell growth factor project, biochemical, small-molecule microarray, fluorescence 635/667 (AID 1087).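 Also: score merges spot fluorescence at 667nm with spot signal to noise ratio.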 Particulars: higher = more signal.
In test [11] the test system is PRMT1 (protein arginine N-methyltransferase 1). In words: small molecules binding arginine methyltransferase PRMT1 – biochemical, small-molecule microarray, 635 nm fluorescence, primary screen (AID 1088).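 Also: binding of Prmt1 protein to compounds spotted on small-molecule microarray slides.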 Conditions: higher = more signal.
Test [12] is described as follows: growth effects on S. cerevisiae YJM789 – YJM789 clinical isolate, OD600, 24 h, basal, primary screen (AID 1089).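 Also: growth of clinical yeast isolate S. cerevisiae YJM 789 seeded 1000 cells per well; test concentration not given here.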 Particulars: higher = more signal, called active from +8 up or from −8 down.
Test [13] can be described thus: S. pombe growth modifiers, basal conditions – strain 972, OD600, 24 h, no modulator, primary screen (AID 1090).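 Also: basal condition with compound alone and no growth modifier present; test concentration not given here.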 Particulars: S. pombe 972 growth, higher = more signal, called active from +8 up or from −8 down.
Test [14] is described as follows: budding yeast growth modifiers under rapamycin – strain BY4716, OD600, 96 h, primary screen (AID 1091). Also: test concentration not given here. Conditions: S. cerevisiae BY4716 + rapamycin, higher = more signal, called active from +8 up or from −8 down.
Test [15] deals with Torsin-1A-interacting protein 2 (Homo sapiens) (UniProt Q8NFQ8). Kind of test: small molecules binding lysate-expressed LULL1 – cell lysate, human LULL1 lysate, 635/667 nm fluorescence, primary screen (AID 1092).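 Also: score merges per-feature 667 nm fluorescence with signal-to-noise.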 Conditions: small-molecule microarray, hLULL1 lysate binding, 635 nm fluorescence; higher = more signal.
Test [16] is described as follows: optical density change of DRC41 E. coli – strain DRC41, OD650, 24 h, E. coli filamentation project, primary screen (AID 1093).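 Also: MC1000 strain lacking acrAB efflux and sulA so SOS filamentation is blocked; test concentration not given here.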 Particulars: E. coli DRC41 growth, higher = more signal, called active from +8 up or from −8 down.
Test [17] in a line: probe aLefty2 binding to arrayed compounds – biochemical, biotinylated probe, 635/667 nm fluorescence, primary screen (AID 1094).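 Also: score merges spot fluorescence near 667 nm with spot signal-to-noise ratio.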 Particulars: small-molecule microarray, higher = more signal.
Test [18] deals with Noggin (protein binding on small-molecule microarray). In words: small molecules binding Noggin protein – biochemical, 635/667 nm fluorescence, primary screen (AID 1095).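 Also: score merges 667 nm feature fluorescence with signal to noise over triplicate slides.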 Particulars: 635 nm fluorescence, higher = more signal.
Test [19] addresses Neurogenic locus notch homolog protein 3 (Homo sapiens) (UniProt Q9UM47). In words: small molecules binding NOTCH3 protein – biochemical, 635/667 nm fluorescence, primary screen (AID 1096). Conditions: small-molecule microarray, 635 nm fluorescence, higher = more signal.
Test [20] in a line: probe aEGFR binding to arrayed compounds – biochemical, biotinylated probe, 635/667 nm fluorescence, primary screen (AID 1097).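 Also: probe is a biotinylated anti-EGFR antibody binding compounds printed on slides; score combines fluorescence near 667 nm and signal to noise of each spot.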 Conditions: small-molecule microarray, higher = more signal.

Neurogenic locus notch homolog protein 3 (Homo sapiens), sequence (Q9UM47 whole entry, looked up): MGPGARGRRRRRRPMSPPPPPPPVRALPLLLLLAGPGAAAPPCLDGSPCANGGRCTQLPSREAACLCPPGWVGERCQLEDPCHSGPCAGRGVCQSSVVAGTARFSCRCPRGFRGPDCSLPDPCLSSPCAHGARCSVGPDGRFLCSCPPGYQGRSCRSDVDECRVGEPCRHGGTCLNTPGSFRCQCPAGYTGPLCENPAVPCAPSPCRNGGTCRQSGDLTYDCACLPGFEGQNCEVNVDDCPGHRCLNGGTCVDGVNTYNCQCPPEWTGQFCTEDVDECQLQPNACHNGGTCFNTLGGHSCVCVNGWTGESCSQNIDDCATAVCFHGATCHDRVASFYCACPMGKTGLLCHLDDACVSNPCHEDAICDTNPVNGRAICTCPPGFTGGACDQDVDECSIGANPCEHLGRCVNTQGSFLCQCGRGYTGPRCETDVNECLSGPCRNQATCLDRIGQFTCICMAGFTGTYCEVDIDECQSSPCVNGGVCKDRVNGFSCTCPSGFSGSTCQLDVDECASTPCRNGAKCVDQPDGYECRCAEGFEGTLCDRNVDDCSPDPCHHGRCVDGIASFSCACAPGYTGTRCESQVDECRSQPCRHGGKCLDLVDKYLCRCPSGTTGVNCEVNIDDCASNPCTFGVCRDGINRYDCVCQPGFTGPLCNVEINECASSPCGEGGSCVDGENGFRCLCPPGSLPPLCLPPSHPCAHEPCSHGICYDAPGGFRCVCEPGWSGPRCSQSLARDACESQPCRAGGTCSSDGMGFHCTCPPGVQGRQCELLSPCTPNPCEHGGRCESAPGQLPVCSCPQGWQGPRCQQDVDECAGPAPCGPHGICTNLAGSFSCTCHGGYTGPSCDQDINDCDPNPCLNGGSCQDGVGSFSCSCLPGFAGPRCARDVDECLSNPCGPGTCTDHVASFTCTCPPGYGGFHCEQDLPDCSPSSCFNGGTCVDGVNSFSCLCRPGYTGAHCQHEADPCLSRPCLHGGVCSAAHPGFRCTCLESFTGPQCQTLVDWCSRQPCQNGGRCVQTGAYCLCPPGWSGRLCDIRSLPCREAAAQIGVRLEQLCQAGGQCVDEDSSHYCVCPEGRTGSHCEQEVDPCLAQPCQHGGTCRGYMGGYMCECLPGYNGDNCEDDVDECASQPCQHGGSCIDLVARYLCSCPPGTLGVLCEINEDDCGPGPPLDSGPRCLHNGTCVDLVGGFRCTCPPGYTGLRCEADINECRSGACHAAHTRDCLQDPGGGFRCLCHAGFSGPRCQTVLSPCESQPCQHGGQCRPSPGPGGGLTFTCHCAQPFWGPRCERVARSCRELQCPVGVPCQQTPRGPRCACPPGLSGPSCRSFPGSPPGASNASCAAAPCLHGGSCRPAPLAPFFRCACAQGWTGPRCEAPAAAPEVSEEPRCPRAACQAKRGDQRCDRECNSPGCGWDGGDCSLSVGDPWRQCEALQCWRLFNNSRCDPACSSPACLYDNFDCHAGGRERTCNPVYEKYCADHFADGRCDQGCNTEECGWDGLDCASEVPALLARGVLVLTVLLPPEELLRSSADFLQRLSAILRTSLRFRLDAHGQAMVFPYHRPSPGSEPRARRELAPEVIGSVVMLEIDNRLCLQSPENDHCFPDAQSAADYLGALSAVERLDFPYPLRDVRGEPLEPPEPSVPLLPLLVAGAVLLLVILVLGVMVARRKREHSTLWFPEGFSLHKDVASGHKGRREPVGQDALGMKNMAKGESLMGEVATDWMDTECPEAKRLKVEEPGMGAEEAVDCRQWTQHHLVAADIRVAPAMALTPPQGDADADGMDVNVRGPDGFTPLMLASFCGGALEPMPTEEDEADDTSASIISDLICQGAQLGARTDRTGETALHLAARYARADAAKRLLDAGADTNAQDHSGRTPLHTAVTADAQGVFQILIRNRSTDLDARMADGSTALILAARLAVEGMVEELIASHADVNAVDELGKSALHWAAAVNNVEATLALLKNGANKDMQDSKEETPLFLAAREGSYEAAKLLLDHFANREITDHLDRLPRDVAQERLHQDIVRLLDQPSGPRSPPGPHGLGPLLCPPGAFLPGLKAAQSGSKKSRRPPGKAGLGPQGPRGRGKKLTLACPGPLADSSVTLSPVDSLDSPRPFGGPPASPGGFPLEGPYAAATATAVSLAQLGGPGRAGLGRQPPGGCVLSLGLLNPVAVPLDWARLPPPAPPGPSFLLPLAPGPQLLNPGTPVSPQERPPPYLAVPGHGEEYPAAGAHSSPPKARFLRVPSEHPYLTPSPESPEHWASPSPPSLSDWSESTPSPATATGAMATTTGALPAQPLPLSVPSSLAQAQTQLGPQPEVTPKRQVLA
Torsin-1A-interacting protein 2 (Homo sapiens), sequence (Q8NFQ8 whole entry, looked up): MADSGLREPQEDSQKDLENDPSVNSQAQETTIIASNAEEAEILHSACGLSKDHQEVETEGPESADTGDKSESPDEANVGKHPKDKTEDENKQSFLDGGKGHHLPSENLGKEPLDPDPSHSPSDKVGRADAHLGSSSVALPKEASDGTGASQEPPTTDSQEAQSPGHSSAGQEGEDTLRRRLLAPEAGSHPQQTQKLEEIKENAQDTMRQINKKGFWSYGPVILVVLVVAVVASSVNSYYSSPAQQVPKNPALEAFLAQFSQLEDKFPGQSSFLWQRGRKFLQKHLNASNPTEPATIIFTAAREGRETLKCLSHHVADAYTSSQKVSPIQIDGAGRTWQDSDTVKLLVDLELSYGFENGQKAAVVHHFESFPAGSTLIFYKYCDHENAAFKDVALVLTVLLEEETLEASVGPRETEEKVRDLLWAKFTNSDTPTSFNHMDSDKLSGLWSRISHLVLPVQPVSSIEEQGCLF
Pro-neuregulin-1, membrane-bound isoform (Homo sapiens), sequence (Q02297 whole entry, looked up, the tested form may be a part, canonical isoform): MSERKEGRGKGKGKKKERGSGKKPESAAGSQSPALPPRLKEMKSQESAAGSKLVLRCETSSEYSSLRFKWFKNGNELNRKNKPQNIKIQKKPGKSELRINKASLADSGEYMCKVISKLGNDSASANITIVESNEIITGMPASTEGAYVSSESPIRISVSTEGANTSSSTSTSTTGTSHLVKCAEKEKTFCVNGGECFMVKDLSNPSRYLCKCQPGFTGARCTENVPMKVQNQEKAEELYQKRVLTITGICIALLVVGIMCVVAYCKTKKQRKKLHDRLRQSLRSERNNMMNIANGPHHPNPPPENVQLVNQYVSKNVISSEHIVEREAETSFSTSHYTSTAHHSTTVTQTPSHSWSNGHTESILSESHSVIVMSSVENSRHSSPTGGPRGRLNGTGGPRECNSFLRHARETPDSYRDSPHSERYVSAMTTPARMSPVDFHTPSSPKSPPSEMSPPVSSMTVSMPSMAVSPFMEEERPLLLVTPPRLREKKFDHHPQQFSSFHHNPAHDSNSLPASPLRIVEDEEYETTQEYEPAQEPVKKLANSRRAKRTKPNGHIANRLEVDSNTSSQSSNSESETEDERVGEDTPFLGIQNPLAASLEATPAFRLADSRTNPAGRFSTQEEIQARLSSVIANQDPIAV

As for `NCCCCCNC(=O)[C@@H]1C[C@@H]2C(=O)NCC(=O)N2[C@@H]1c1cccc(OCCO)c1`, the composite z-score was -0.144 in test [1]; 0.45 in test [2]; 0.108 in test [3]; 0.773 in test [4]; 0.756 in [5]; 0.889 in test [6]. Moreover, the composite z-score in test [7] turned out to be 1.34; in test [9], 0.417; in test [10] it was 0.151; in test [11], 1.44; in [15], 1.32; in [17] it was 0.086. Also, the composite z-score in [18] is 1.35; in [19], 0.712; in [20], -0.0158. For the same compound, the z-score is 0.0981 (inactive) in [8]; -0.0012 (inactive) in test [12]; -0.926 (inactive) in test [13]; 0.267 (inactive) in [14]; 2.01 (inactive) in test [16].

`C=CCOC(=O)[C@H]1[C@@H]2C(=O)O[C@@H](c3ccccc3)[C@@H](c3ccccc3)N2[C@@H](c2ccc(OCCOC(=O)[C@H]3C[C@H]4C(=O)N[C@@H](CCCCNC(C)=O)C(=O)N4[C@H]3c3ccc(O)cc3)cc2)[C@]12C(=O)Nc1ccccc12`: the composite z-score was -0.0493 in test [1]; 0.498 in test [2]; -0.0736 in test [3]; 0.0817 in test [4]; 0.307 in [5]; 0.285 in test [6]. In addition, the composite z-score in [7] was 0.999; in [9], 0.352; in test [10], -0.0994; in test [11] it was 1.54; in [15] it was 2.27; in test [17] it was 0.0557. In addition, the composite z-score in test [18] is 1.63; in test [19], 0.991; in test [20] it was -0.0509. For the same compound, the z-score was -1.15 (inactive) in test [8]; -5.42 (inactive) in test [12]; -1.54 (inactive) in test [13]; 0.491 (inactive) in test [14]; 3.05 (inactive) in [16].

In the case of `CCOc1cc(C(O)C2C=CC3C(=O)N(c4ccccc4)C(=O)C3N2Nc2ccc(C#N)cc2)ccc1O` (stereo not given), the composite z-score in [1] was -0.17; in test [2], -0.223; in test [3], 0.0024; in test [4], 0.11; in [5] it was 1.27; in test [6], 1. In addition, the composite z-score came to 0.836 in [7]; 0.0472 in [9]; 0.0139 in test [10]; 0.0034 in [11]; 3.3 in test [15]; 0.121 in test [17]. The values for the composite z-score in [18], in test [19] and in test [20] were -0.167, -0.0195 and -0.133, respectively. Also, the z-score was 0.163 (inactive) in [8]; 0.453 (inactive) in test [12]; 1.15 (inactive) in [13]; 0.726 (inactive) in test [14]; -0.715 (inactive) in [16].

For `O=C1NC(=O)C2C1C=CC(C(O)c1c(F)cccc1Cl)N2Nc1ccc(Cl)cc1Cl` (stereo not given), the composite z-score in [1] stood at 1.38; in test [2], 1.79; in test [3] it was 0.0389; in test [4], 0.424; in test [5], 1.29; in [6], 1.37. Besides, the composite z-score is 1.17 in test [7]; 1.22 in test [9]; -0.216 in test [10]; 0.0621 in [11]; 3.2 in test [15]; 0.319 in [17]. The composite z-score in test [18] was -0.836; in [19], 0.53; in test [20], 0.0069. Further, the z-score is -1.03 (inactive) in test [8]; -20.9 (active) in [12]; -1.98 (inactive) in test [13]; 1.65 (inactive) in [14]; -3.22 (inactive) in test [16].

As to `COCCCNC(=O)[C@@]1(Sc2ccc(C)cc2)CC(=O)N(C2CCCCC2)[C@@H]1c1ccc(CO)cc1`, the composite z-score in test [1] was 0.863; in [2], -0.596; in [3] it was 0.0019; in test [4], 0.0381; in [5], -0.957; in test [6] it was -0.113. For the same compound, the composite z-score was -0.119 in [7]; -0.37 in test [9]; -0.191 in test [10]; 1.08 in test [11]; 2.96 in [15]; 0.0977 in test [17]. The results for the composite z-score in test [18], in test [19] and in [20] were -0.804, 0.0236 and -0.221, respectively. In addition, the z-score in [8] was -0.721 (inactive); in test [12] it was -0.858 (inactive); in [13], 0.478 (inactive); in test [14], -0.874 (inactive); in test [16] it was 0.195 (inactive).
